Reference: PubChem BioAssay
Active and inactive are the calls of the source.

What follows are molecules tested against Homeobox protein Hox-A13 (Mus musculus) (UniProt Q62424) (assay: inhibitors of HoxA13-DNA binding, primary screen, biochemical, fluorescence polarization, labeled oligonucleotide (AID 1185)). Details: 15 min, higher = more signal, called active from +8 up or from −8 down.
Homeobox protein Hox-A13 (Mus musculus), sequence (Q62424 whole entry, looked up): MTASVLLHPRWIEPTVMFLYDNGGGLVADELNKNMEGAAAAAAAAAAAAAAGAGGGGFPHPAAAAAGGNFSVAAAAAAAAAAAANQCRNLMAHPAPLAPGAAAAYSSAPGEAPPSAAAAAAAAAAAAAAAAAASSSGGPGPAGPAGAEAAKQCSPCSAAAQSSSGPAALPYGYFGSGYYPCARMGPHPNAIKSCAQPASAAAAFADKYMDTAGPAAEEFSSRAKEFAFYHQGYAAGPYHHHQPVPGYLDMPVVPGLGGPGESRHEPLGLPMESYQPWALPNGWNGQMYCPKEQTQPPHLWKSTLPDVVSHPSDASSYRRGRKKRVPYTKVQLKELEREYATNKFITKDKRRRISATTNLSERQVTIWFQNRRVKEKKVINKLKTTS

z-score, inactive:
CC(CCN1CCCCc2nc(C)c(C)cc21)=NOC[C@@H](O)[C@H]1O[C@@H]2OC(C)(C)O[C@@H]2[C@H]1O -1.75, CCCC[C@H]1CN2[C@@H](CC[C@@H](C)[C@@H]2c2ccc(Br)cc2)C(=O)O1 -3.59, COC(=O)CC=C[C@@H](C)[C@@H](C=NOC[C@@H](O)COCc1ccco1)NS(=O)(=O)c1ccc(C)cc1 -3.79, O=C1CCCC=C1C(O)c1ccc([N+](=O)[O-])cc1 (configuration not stated) 0.164, C[C@@H]1CC[C@@H](C(=O)O)N[C@H]1c1cccc(N2CCOCC2)c1 0.167, CC(C)=CCCC(C)=CCON=C1C[C@@H](O)[C@@H](O)[C@@H]2[C@@H]3C(=O)N(Cc4ccc5c(c4)OCO5)C(=O)[C@@H]3CC[C@@H]12 -0.814, CC(C)=NO[C@H](C)c1cn([C@@H]2COC[C@H]2O)nn1 0.141, C[C@@H]1CC[C@H]2C(=O)O[C@@H](CN=[N+]=[N-])CN2[C@H]1c1ccc(Br)cc1 -0.917, COc1ccc(OC[C@@H]2CC3[C@@H](c4ccc(Br)cc4)[C@H](C)CC[C@H]3C(=O)O2)cc1 (some centres not stated) 0.109, CC(=O)OC[C@H]1O[C@H](CC=NO[C@@H](C)c2cn([C@H](CO)Cc3ccccc3)nn2)C=C[C@@H]1OC(C)=O -0.583, CON=C(C)CCN1CCCc2nc(C)c(C)cc21 -7.51, O=C1[C@H]2[C@H]3[C@H](O)[C@H](O)CC(=NOC[C@@H](O)COCc4ccco4)[C@@H]3CC[C@H]2C(=O)N1C1CCCCC1 -4.42
